About 83,000 compounds went through this panel and 20% of them were active in at least one assay; those are over-represented in the sample as a whole.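 Each cell line was grown in a 96-well plate and treated with one concentration of compound for 48 hours. Values below 10 were considered active.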 The source made the active and inactive calls.
What was measured:
Assay in all cases: NCI-60 one-dose screen, 48 h (100 = growth as untreated, 0 = no growth, -100 = all killed)
SK-MEL-2 melanoma = tested on: SK-MEL-2 melanoma
EKVX NSCLC = tested on: EKVX NSCLC
SN12C renal = tested on: SN12C renal
UO-31 renal = tested on: UO-31 renal
TK-10 renal = tested on: TK-10 renal
ACHN renal = tested on: ACHN renal
CAKI-1 renal = tested on: CAKI-1 renal
A498 renal = tested on: A498 renal
CCRF-CEM leukemia = tested on: CCRF-CEM leukemia
MOLT-4 leukemia = conditions: 10 µM unless noted

Measured: growth

CC(C)(C)C(=O)c1c2c(c3ccc4c5ccccc5ccc4n13)C(=O)c1ccccc1C2=O
inactive: SK-MEL-2 melanoma; 10 µM unless noted 104% | EKVX NSCLC; 10 µM unless noted 86.2% | SN12C renal; 10 µM unless noted 99% | UO-31 renal; 10 µM unless noted 67.9% | TK-10 renal; 10 µM unless noted 118% | ACHN renal; 10 µM unless noted 79.2% | CAKI-1 renal; 10 µM unless noted 85.4% | A498 renal; 10 µM unless noted 188% | CCRF-CEM leukemia; 10 µM unless noted 99.7% | MOLT-4 leukemia 94.3%

C=CCSc1nnc(-c2ccc(-c3nc4ccccc4[nH]3)cc2)o1
inactive: SK-MEL-2 melanoma; 10 µM unless noted 95% | EKVX NSCLC; 10 µM unless noted 71.5% | SN12C renal; 10 µM unless noted 83.8% | UO-31 renal; 10 µM unless noted 56.1% | TK-10 renal; 10 µM unless noted 87.7% | ACHN renal; 10 µM unless noted 78.1% | CAKI-1 renal; 10 µM unless noted 63.9% | A498 renal; 10 µM unless noted 113% | CCRF-CEM leukemia; 10 µM unless noted 32.6% | MOLT-4 leukemia 38.1%

COc1ccc(N=Nc2c(N)nn3c(N)c(C#N)c(-c4ccc(C)cc4)nc23)cc1
inactive: SK-MEL-2 melanoma; 10 µM unless noted 91% | EKVX NSCLC; 10 µM unless noted 36.3% | SN12C renal; 10 µM unless noted 57.7% | UO-31 renal; 10 µM unless noted 61.1% | TK-10 renal; 10 µM unless noted 101% | ACHN renal; 10 µM unless noted 56.8% | CAKI-1 renal; 10 µM unless noted 17.4% | A498 renal; 10 µM unless noted 128%
active: CCRF-CEM leukemia; 10 µM unless noted 8.68% | MOLT-4 leukemia 5.8%

CN1C(=O)/C(=C/c2ccco2)S/C1=N/c1nccs1
inactive: SK-MEL-2 melanoma; 10 µM unless noted 108% | EKVX NSCLC; 10 µM unless noted 91.8% | SN12C renal; 10 µM unless noted 100% | UO-31 renal; 10 µM unless noted 80.9% | TK-10 renal; 10 µM unless noted 130% | ACHN renal; 10 µM unless noted 100% | CAKI-1 renal; 10 µM unless noted 91.7% | A498 renal; 10 µM unless noted 107% | CCRF-CEM leukemia; 10 µM unless noted 96.8% | MOLT-4 leukemia 107%

COc1cc(CNC(=O)C[C@H](C)CCC=C(C)C)ccc1OCc1cn(-c2ccccc2Cl)nn1
inactive: SK-MEL-2 melanoma; 10 µM unless noted 53.3% | EKVX NSCLC; 10 µM unless noted 54% | SN12C renal; 10 µM unless noted 69.6% | UO-31 renal; 10 µM unless noted 30.3% | TK-10 renal; 10 µM unless noted 93.1% | ACHN renal; 10 µM unless noted 67.6% | CAKI-1 renal; 10 µM unless noted 46.3% | A498 renal; 10 µM unless noted 107% | CCRF-CEM leukemia; 10 µM unless noted 40.1% | MOLT-4 leukemia 16.3%

COc1ccc2[nH]c(O)c(N=NC(=O)c3ccc4nc(-c5ccc(Cl)cc5)[nH]c4c3)c2c1
inactive: SK-MEL-2 melanoma; 10 µM unless noted 109% | EKVX NSCLC; 10 µM unless noted 90.1% | SN12C renal; 10 µM unless noted 70.7% | UO-31 renal; 10 µM unless noted 95.6% | TK-10 renal; 10 µM unless noted 111% | ACHN renal; 10 µM unless noted 104% | CAKI-1 renal; 10 µM unless noted 93.6% | A498 renal; 10 µM unless noted 166% | CCRF-CEM leukemia; 10 µM unless noted 25.7% | MOLT-4 leukemia 15.7%

COc1ccc(-c2cc(C(=O)N=Nc3c(O)[nH]c4ccc(Cl)cc34)c3ccccc3n2)cc1
active: ACHN renal; 10 µM unless noted -6.95%
inactive: SK-MEL-2 melanoma; 10 µM unless noted 63.4% | EKVX NSCLC; 10 µM unless noted 21.3% | SN12C renal; 10 µM unless noted 51.4% | UO-31 renal; 10 µM unless noted 80.6% | TK-10 renal; 10 µM unless noted 116% | CAKI-1 renal; 10 µM unless noted 44.6% | A498 renal; 10 µM unless noted 148% | CCRF-CEM leukemia; 10 µM unless noted 85.7% | MOLT-4 leukemia 68.8%

CC/C(=C(\c1ccc(O)cc1)c1ccc(OCCN(C)C(=O)COCCNC(=O)Cc2ccc3c(c2)CN([C@@H]2CCC(=O)NC2=O)C3=O)cc1)c1ccccc1
active: CCRF-CEM leukemia; 1 µM -2.66% | CCRF-CEM leukemia; 10 µM -7.62%
inactive: SK-MEL-2 melanoma; 1 µM 82.5% | SK-MEL-2 melanoma; 10 µM 56.8% | EKVX NSCLC; 1 µM 103% | EKVX NSCLC; 10 µM 92.1% | SN12C renal; 1 µM 73.9% | SN12C renal; 10 µM 38.1% | UO-31 renal; 1 µM 92% | UO-31 renal; 10 µM 91.6% | TK-10 renal; 1 µM 105% | TK-10 renal; 10 µM 84.2% | ACHN renal; 1 µM 104% | ACHN renal; 10 µM 102% | CAKI-1 renal; 1 µM 99.2% | CAKI-1 renal; 10 µM 90.1% | A498 renal; 1 µM 117% | A498 renal; 10 µM 98.2%

CC/C(=C(\c1ccc(O)cc1)c1ccc(OCCNC)cc1)c1ccccc1
inactive: SK-MEL-2 melanoma; 1 µM 95.1% | SK-MEL-2 melanoma; 10 µM 98.7% | EKVX NSCLC; 1 µM 98.9% | EKVX NSCLC; 10 µM 96.4% | SN12C renal; 1 µM 101% | SN12C renal; 10 µM 73.8% | UO-31 renal; 1 µM 90.2% | UO-31 renal; 10 µM 62.7% | TK-10 renal; 1 µM 91.2% | TK-10 renal; 10 µM 94.5% | ACHN renal; 1 µM 98.4% | ACHN renal; 10 µM 90.4% | CAKI-1 renal; 1 µM 98.9% | CAKI-1 renal; 10 µM 85.3% | A498 renal; 1 µM 104% | A498 renal; 10 µM 91.2% | CCRF-CEM leukemia; 1 µM 89.9% | CCRF-CEM leukemia; 10 µM 92.6%

CC/C(=C(/c1ccc(O)cc1)c1ccc(OCCN(C)C(=O)COCCOCCNC(=O)Cc2ccc3c(c2)CN([C@@H]2CCC(=O)NC2=O)C3=O)cc1)c1ccccc1
inactive: SK-MEL-2 melanoma; 1 µM 95.4% | SK-MEL-2 melanoma; 10 µM 64.1% | EKVX NSCLC; 1 µM 99.4% | EKVX NSCLC; 10 µM 105% | SN12C renal; 1 µM 88.7% | SN12C renal; 10 µM 53.5% | UO-31 renal; 1 µM 91.6% | UO-31 renal; 10 µM 89.4% | TK-10 renal; 1 µM 101% | TK-10 renal; 10 µM 89.2% | ACHN renal; 1 µM 102% | ACHN renal; 10 µM 106% | CAKI-1 renal; 1 µM 99.8% | CAKI-1 renal; 10 µM 101% | A498 renal; 1 µM 119% | A498 renal; 10 µM 115% | CCRF-CEM leukemia; 10 µM 16.7%
active: CCRF-CEM leukemia; 1 µM -11%
